Measured values reported in ChEMBL document CHEMBL1157539, “Thousands of chemical starting points for antimalarial lead identification” (Nature, 2010).

test system: Plasmodium falciparum; assay: GSK_TCMDC: Inhibition of Plasmodium falciparum Dd2 in whole red blood cells, using parasite LDH activity as an index of growth. Test compounds present at 2uM; format: functional

Compared with `O=C(NC1CCC(N2CCC(O)(c3ccc(F)cc3)CC2)CC1)c1cc2ccccc2[nH]1` (stereo not given), `O=C(Nc1ccc2c(c1)CCN(C1CCC1)CC2)c1cn(-c2ccccc2)nc1-c1ccccc1.O=C(O)C(F)(F)F` is higher in Inhibition: 8% for the first, 10% for the second.

Going from `COc1ccc(NCc2cccc(-c3cccc(CNCCc4ccccc4)c3)c2)cc1.O=C(O)C(F)(F)F` to `COc1cccc(C2(c3cccc(OC)c3)N=C(N)N(CCCc3ccccc3)C2=O)c1.O=CO`, the Inhibition rises from 14% to 93%.

Going from `CS(=O)(=O)N1CC2(CCN(CCC(NC(=O)NCc3ccc(Cl)c(Cl)c3)c3ccc(Cl)c(Cl)c3)CC2)c2ccccc21` (stereo not given) to `O=C(NCc1ccccc1)NC(CCCN1CCC(Oc2cccc(Cl)c2)CC1)c1ccc(Cl)c(Cl)c1` (stereo not given), the Inhibition falls from 59% to 57%.

First: N#Cc1ccc(-c2ccc(C(=O)NCCCCN3CCC(c4ccc5c(c4OCc4ccncc4)CCCC5)CC3)cc2)cc1
Second: Cc1ccc(NC(=O)Nc2ccccc2)cc1-c1ccc(C(=O)Nc2ccncc2)cc1
The Inhibition of the first is higher: 57% for the first, 52% for the second.

First: Cc1c2c(nn1-c1ccccc1)C(c1ccccc1)N(c1ccccc1)C2=O (stereo not given)
Second: COc1ccc(C=NN=c2c3ccccc3[nH]c3ccccc23)c2ccccc12
The Inhibition of the first is higher: 96% for the first, 23% for the second.

Going from `O=C(/C=C/c1ccc(Cl)c(Cl)c1)NCCCCCN1CCC(NC(=S)Nc2cccc(Cl)c2)CC1` to `COc1cccc(NC(=O)c2ccc(NCCCN3CCC(C)CC3)c([N+](=O)[O-])c2)c1`, the Inhibition rises from 43% to 46%.

First: N#Cc1ccc(Cn2ccc3c4c(N)nc(N)nc4ccc32)cc1
Second: Cl.Nc1nc(Nc2ccc(Cl)cc2)nc2ccccc12
The Inhibition of the first is higher: 95% for the first, 21% for the second.

First: CS(=O)(=O)CCNCc1nc(-c2ccc3c(=O)[nH]cnc3c2)cs1
Second: CS(=O)(=O)CCNCc1nc(-c2ccc3ncnc(Nc4ccc(OCc5ccccc5)c(Cl)c4)c3c2)cs1.Cl
The Inhibition of the first is higher: 96% for the first, 55% for the second.

First: Cc1cc(C(=O)Nc2ccc(OCc3ccccc3)cc2)on1
Second: Cc1cc(N(C)C)nc(Nc2ccc(NC(=O)c3ccccc3C)cc2)n1
The Inhibition of the first is higher: 89% for the first, 16% for the second.

Going from `COc1ccc(CN2CCC(N3CCc4cc(NC(=O)c5cc(C)on5)ccc43)C2)cc1Cl` (stereo not given) to `COc1ccc2nc(C)cc(Nc3ccc(Cl)c(Cl)c3)c2c1`, the Inhibition rises from 91% to 99%.

Going from `CN1CCN(c2cccc(-c3nnc(-c4ccc(OCC(=O)NCc5cccc(C(F)(F)F)c5)c([N+](=O)[O-])c4)o3)c2)CC1` to `Cc1cccc(NC(=O)Nc2cccc(-c3ccc(-c4nc5cc(C(F)(F)F)ccc5[nH]4)cc3)c2)c1`, the Inhibition rises from 72% to 94%.

Going from `CC(C)CCCC(C)NC[C@@H](O)[C@H](Cc1ccccc1)NC(=O)c1cc(N2CCCC2=O)cc(N(c2ccccc2)S(C)(=O)=O)c1` (stereo not given in full) to `CN(CCCN(C)c1cc(NC(=O)c2ccc(F)cc2)ccn1)Cc1cccc(F)c1.O=C(O)C(F)(F)F`, the Inhibition falls from 97% to 60%.

Compared with `CCN(CC)CCCOC(=O)c1ccc2c(c1)-c1ccc(C(=O)OCCCN(CC)CC)c3cccc-2c13.Cl`, `CCCCCn1c(Sc2ccc(C#N)c([N+](=O)[O-])c2)nnc1-c1ccc(Cl)cc1` is lower in Inhibition: 96% for the first, 29% for the second.

Going from `CC(=O)c1ccc2nc[nH]c(=O)c2c1` to `CCCCC(=O)Nc1nc2ccc([N+](=O)[O-])cc2s1`, the Inhibition falls from 99% to 69%.

Compared with `Oc1ccc2[nH]cc(C3CCN(CCCCCCCCCN4CCC(c5c[nH]c6ccc(O)cc56)CC4)CC3)c2c1`, `CC(C)n1c(C2CCN(CC3CCN(C(=O)/C=C/c4ccc(Cl)c(Cl)c4)CC3)CC2)nc2ccccc21` is higher in Inhibition: 2% for the first, 7% for the second.

First: CC1CN(Cc2ccc(-c3ccc(-c4nc5cc(F)ccc5[nH]4)cc3)cc2)CC(C)O1.O=C(O)C(F)(F)F (stereo not given)
Second: Cc1cccc2nc(-c3ccc(-c4ccc(CNCC(C)C)cc4)cc3)[nH]c12.O=C(O)C(F)(F)F
The Inhibition of the first is higher: 93% for the first, 90% for the second.

First: CCNC(=O)Nc1ccc(-c2cccc(-c3nc4cccc(C)c4[nH]3)c2)cc1
Second: Cc1ccc(NC(=O)c2c(C)noc2-c2snnc2C)cc1
The Inhibition of the first is lower: 34% for the first, 71% for the second.

Going from `Cc1cnc2cc3c(cc2c1N1CCN(C)CC1)NCC3` to `Cn1c(Sc2ncnc3sccc23)nc2ccccc21`, the Inhibition rises from 69% to 100%.

First: CCn1cc(C=C2Oc3c(ccc(O)c3CN3CCCCC3)C2=O)c2cc(OC)ccc21
Second: O=S(=O)(Nc1ccc(CCN2CCC(N3CCCCC3)CC2)cc1)c1ccc(Cl)cc1
The Inhibition of the first is higher: 99% for the first, 18% for the second.

Going from `CNC(=O)C1Cc2c([nH]c3ccc(Cl)cc23)C2(CCN(CCc3ccccc3)CC2)N1` (stereo not given) to `Cc1nc(N)nc(N)c1-c1ccc(Br)cc1`, the Inhibition falls from 16% to 1%.
